# Results taken from article PMC5540273 (PLoS ONE, 2017).
# System: CDK3
# Details: concentration: 1 μM,replicates: in singlicate; n = 1
# 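Further: KINOMEscan kinase panel screen.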
row,Compound,%Inh [%]
1,O=C(Nc1cccc(C(F)(F)F)c1)c1cccc(Oc2ccc3nccn3n2)c1,22
2,O=c1[nH]cc(-c2ccc(O)cc2)c2sc(-c3ccncc3)cc12 [GSK1033723],1
3,Cc1nnc(-c2ccc3occ(-c4ccc(S(C)=O)cc4)c3n2)o1 (stereo not shown),0
4,Cl.Cl.NC[C@H](CC1CCCCC1)NC(=O)c1ccc(-c2ccnc3[nH]ccc23)s1 [GSK1581428],0
5,CCNCC(Cc1ccccc1)NC(=O)c1cc(Br)c(-c2ccnc3[nH]ccc23)s1.Cl.Cl (stereo not shown) [GSK1383280],12
6,COc1cc2nccc(Nc3ccc(Oc4ccccc4)cc3)c2cc1OC.Cl [GI261656],0
7,O=C(NCC1CC1)c1ccc(-c2cc(C(=O)NC3CC3)ccc2F)cc1 [GW810445],7
8,NC(=O)Nc1sc(-c2ccc(F)cc2)cc1C(N)=O [GW789449],17
9,C[C@@H](Oc1cc(-n2cnc3cc(-c4ccncc4)ccc32)sc1C(N)=O)c1ccccc1Cl [GSK479719],29
10,OCCn1cc(-c2cnc3nnn(Cc4ccc5ncccc5c4)c3n2)cn1,5
11,Cn1ccc2ncnc(Oc3ccc(NC(=O)Nc4cncc(C(F)(F)F)c4)c(Cl)c3)c21,0
12,COC(=O)c1cccc(NC(=O)NC2CCN(c3ccnc(NCc4ccc(F)cc4)n3)CC2)c1 [GSK1379860],9
13,Cc1n[nH]c2cc(Nc3ccnc(Nc4cccc(CN5CCOCC5)c4)n3)ccc12 [GW682569],5
14,FC(F)(F)c1cc(Br)cc(Nc2nccc(-c3cnn4ncccc34)n2)c1 [GW810578],73
15,Cn1ccc2ncnc(Oc3ccc(NC(=O)Nc4cccc(C(F)(F)F)c4)c(F)c3)c21,39
16,COc1cc2ncn(-c3cc(OCC4CCCCC4)c(C(N)=O)s3)c2cc1OC [GSK204559],21
17,CN1CCN(CCNc2nc3cc(Oc4ccc(NC(=O)Nc5cc(C(F)(F)F)ccc5F)cc4)ccc3[nH]2)CC1.Cl.Cl [GW768504],6
18,CS(=O)c1ccc(-c2coc3ccc(-c4n[nH]c(=O)o4)cc23)cc1 (stereo not shown),4
19,CN(c1cccc(CNc2nc(Nc3ccc4c(c3)CC(=O)N4)ncc2C(F)(F)F)c1)S(C)(=O)=O,22

row,Compound,%Inh [%]
1,C[C@@H](Oc1cc(-n2cnc3ccc(-c4ccncc4)cc32)sc1C(N)=O)c1ccccc1Cl [GSK483724],36
2,c1ccc(Oc2ccc(Nc3ccnc4ccc(-c5ccccn5)cc34)cc2)cc1 [GW407034],15
3,COc1cc(Nc2nccc(N3CCC(NC(=O)c4cccc(C#N)c4)C3)n2)cc(OC)c1OC (stereo not shown) [GSK1379751],0
4,COC(=O)Nc1nc2cc(Oc3ccc(NC(=O)Nc4cc(C(F)(F)F)ccc4Cl)cc3)ccc2[nH]1.Cl [GW697465],10
5,COc1cccc(OC)c1C(=O)Nc1cccc(-c2nn3ccccc3c2-c2ccnc(Nc3cccc(F)c3)n2)c1 [GSK361065],0
6,C[C@@H](Oc1cc(-n2cnc3cc(-c4cnn(C)c4)ccc32)sc1C(N)=O)c1ccccc1Cl [GSK580432],20
7,O=C(Nc1ccc(Oc2ccc3nc(NC(=O)C4CC4)cn3n2)c(F)c1)c1cccn(-c2ccccc2)c1=O,39
8,Cn1cc(-c2cccc3c(N)c(C(N)=O)nnc23)cn1,30
9,Cc1ccc2c(-c3ccnc(Nc4ccc(C(F)(F)F)cc4)n3)cnn2n1 [GW819776],13
10,Cl.Nc1n[nH]c2cc(-c3ccccn3)ccc12 [GSK2189892],0
11,C[C@@H]1CNc2c(sc3ccc4nc(-c5ccc(O)cc5)ccc4c23)C(=O)N1,12
12,CC(=O)Nc1nc2cnc(Nc3cc(NC(=O)c4cccc(CC(C)(C)C#N)c4)ccc3C)nc2s1,0
13,CC(C)S(=O)(=O)N1CCN(Cc2ccc3c(c2)nc(NC(=O)c2ccsc2)n3C[C@H](O)c2ccccc2)CC1 [GW635815],25
14,Cn1ccc2ncnc(Oc3ccc(NC(=O)Nc4ccnc(C(F)(F)F)c4)c(Cl)c3)c21,0
15,O=C1NCCc2[nH]c(-c3ccncc3)cc21,13
16,Cc1ccc(C(=O)Nc2ccc(Oc3ccc4nc(NC(=O)C5CC5)cn4c3)c(F)c2)c(=O)n1-c1ccccc1,36
17,Cc1ccc(Nc2ccnc(Nc3ccc4c(c3)CS(=O)(=O)C4)n2)cc1O.Cl [GW579362],77
18,CN(c1ccccc1CNc1nc(Nc2ccc3c(c2)CC(=O)N3)ncc1C(F)(F)F)S(C)(=O)=O,55
